Akt phos inh: blocks phosphorylation of Akt; 360,000 compounds, 0.32% hits; activity change, % for hits at 50 µM; Neuro2A IGF-stimulated pAkt S473 HTRF, 20 min; hits give low values; AID 651550; in the data active means activity change below about -80%; inconclusive means mostly about -51% to -80%
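Single-point screen (50 µM final compound) in Neuro2A cells stimulated 20 min with 6 nM IGF at 37 deg C. After lysis, Ser473-phosphorylated Akt read by HTRF (ex 330 nm, em 615/665 nm) as the 665/615 ratio.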
RXFP1 antagonist: blocks the human relaxin receptor RXFP1; Q9HBX9; HEK293-RXFP1, relaxin-stimulated cAMP HTRF, 30 min; hits give low values; activity change, negative = inhibition, % at 57.5 µM; 350,000 compounds, 0.59% hits;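 active means activity change of -60% or lower, but not beyond a set lower limit; inconclusive means change between -60% and -40%, or beyond the set limit; inactive means change above -40%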
Target sequence (Q9HBX9 whole entry, looked up): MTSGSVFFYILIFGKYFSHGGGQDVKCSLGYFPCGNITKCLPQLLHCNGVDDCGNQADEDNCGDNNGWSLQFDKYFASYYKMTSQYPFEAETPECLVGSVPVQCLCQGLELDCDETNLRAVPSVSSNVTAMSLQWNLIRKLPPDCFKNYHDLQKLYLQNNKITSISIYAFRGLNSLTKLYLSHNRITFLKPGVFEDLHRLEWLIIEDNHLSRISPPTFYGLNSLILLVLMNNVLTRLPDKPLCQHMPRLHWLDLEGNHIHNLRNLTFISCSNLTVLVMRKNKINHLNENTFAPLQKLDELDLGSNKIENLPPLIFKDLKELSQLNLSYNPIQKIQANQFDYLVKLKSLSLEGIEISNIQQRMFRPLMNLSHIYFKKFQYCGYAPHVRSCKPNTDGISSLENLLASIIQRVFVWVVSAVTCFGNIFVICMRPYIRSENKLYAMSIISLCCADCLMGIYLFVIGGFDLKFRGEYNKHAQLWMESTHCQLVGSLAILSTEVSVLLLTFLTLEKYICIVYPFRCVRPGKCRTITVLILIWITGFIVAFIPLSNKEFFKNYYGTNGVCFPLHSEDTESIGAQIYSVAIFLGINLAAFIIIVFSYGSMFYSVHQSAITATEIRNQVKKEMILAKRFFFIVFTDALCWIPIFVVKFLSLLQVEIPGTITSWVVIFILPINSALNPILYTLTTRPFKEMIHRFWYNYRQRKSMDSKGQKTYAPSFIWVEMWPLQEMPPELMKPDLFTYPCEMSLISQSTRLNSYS
RXFP1 ag: activates the human relaxin receptor RXFP1; AID 2676; Q9HBX9; 370,000 compounds, 0.3% hits; HEK293T-RXFP1 cAMP TR-FRET, 30 min; response scale: percent of porcine relaxin response, buffer zero; Potency, µM (top dose mostly 57.5 µM), hits mostly activators; active means well fitted activation curve with a large enough effect; inconclusive means small, poorly fitted or top-dose-only effect; further: nearly all actives have a fitted effect of over 60% in size
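HEK293 cells stably expressing RXFP1, treated 30 min at 37C with compounds plus PDE4 inhibitor Ro 20174; cAMP measured by HTRF TR-FRET. Normalized to buffer and 29 nM porcine relaxin; EC50 by Hill fit.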
gsp antag: gsp mutant antagonism. gsp-mutant cells, cAMP HTRF, 30 min. Potency, µM (titrated, usually from 76.9 µM), hits mostly inhibitors. 340,000 compounds, 0.4% hits. AID 624288; calls by dose curve; cell line not stated here;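 further: intracellular cAMP measured with PDE inhibitor Ro 20-1724 present during compound exposure; nearly all actives have a fitted effect of over 65% in size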
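HTRF cAMP read-out (cAMP-d2 plus anti-cAMP antibody-K in lysis buffer, 30 min RT). Before lysis, cells are exposed to compounds with […] for 30 min at 37C in DPBS containing Ca/Mg, BSA and Tween 20.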
gsp agonist: activates gsp, the McCune-Albright syndrome mutation; gsp mutant cells, cAMP HTRF, 30 min; Potency, µM (titrated, usually from 76.9 µM), actives largely listed as activators; 340,000 compounds, 0.13% hits; active means well fitted activation curve with a large enough effect; inconclusive means small, poorly fitted or top-dose-only effect, or another doubt; inactive means no such curve, though single readings can be large or run the other way; cell line not stated here;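 further: phosphodiesterase inhibitor Ro 20-1724 added with compounds to block cAMP breakdown; nearly all actives have a fitted effect of over 60% in size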
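Cells in DMEM/10% FBS with G418 were pretreated with compounds in DMSO plus […] (300 uM stock) for 30 min at 37C. cAMP was measured by HTRF (cAMP-d2 plus anti-cAMP antibody-K) after 30 min at room temperature.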
Numbers stand for hits; - = inactive; ? = inconclusive; . = not tested or not shown; ! = not confirmed by another sample; [ ] = remark or other dose. The list is not random: actives were taken first. Their share in the collection is about 1.2%.

SMILES | Akt phos inh | RXFP1 antagonist | RXFP1 ag | gsp antag | gsp agonist
COC(=O)c1ccc(NC(=O)C(=O)NCC(c2cccnc2)N2CCc3ccccc32)cc1 (configuration not stated) | . | - | - | . | .
CCc1cccc(C)c1NC(=O)c1cc(S(=O)(=O)N2CCN(c3ccccc3)CC2)ccc1F | . | - | - | . | .
Cc1cccc(-n2ncc3c(NNC(=O)c4ccccc4Cl)ncnc32)c1 | . | - | - | . | .
COc1ccc(CNC(=O)c2cc3c(=O)n(C)c4ccccc4c3n2C)c(OC)c1 | . | . | - | . | .
O=C1CC(c2cccc([N+](=O)[O-])c2)c2c(ccc3ccccc23)N1 (configuration not stated) | - | - | - | 39.8µM | -
CCOc1cc2[nH]c(=O)n(CCCCC(=O)N3CCN(c4ccccc4OC)CC3)c(=O)c2cc1OCC | . | - | - | . | .
Cc1cc2c(s1)c1c(n2C)C(=O)N(Cc2ccccc2F)C1 | . | . | - | . | .
Clc1ccc(-c2noc(CSc3nnc(-c4ccncc4)n3-c3ccccc3)n2)cc1 | - | - | - | 32µM | -
COc1ccc(-c2cccc(C(=O)Nc3ccccc3C)c2)cc1 | - | - | - | - | -
CCCCCCn1c(=O)c2c(ncn2C)n(C)c1=O | . | - | . | . | .
O=C(c1cccc(Cl)c1)N1c2nc(-c3ccco3)nn2C2(CCCCC2)[C@@H]2CCCC[C@@H]21 | . | - | - | . | .
OCCN1CCN(C(=S)Nc2cccc(C(F)(F)F)c2)CC1 | - | -68.5! | - | - | -
COc1cccc(CNC(=O)C(=O)NCC(c2ccc3c(c2)OCO3)N2CCOCC2)c1 (configuration not stated) | . | - | - | . | .
CCOC(=O)Nc1nc(C)c(C(=O)N(C)C)s1 | - | - | - | - | -
O/N=C/c1cn(-c2ccccc2)nc1-c1cccnc1 | - | - | - | - | -[15.4 µM]
N#CCC(=O)NN | . | - | . | . | .
Cc1cc(C)cc(-n2ccnc2SCC(=O)Nc2ccc(C)cc2C)c1 | . | . | - | . | .
CCOc1cc2[nH]c(=S)n(CC3CCCO3)c(=O)c2cc1OCC (configuration not stated) | - | - | - | - | -
CC(Oc1ccc2c3c(c(=O)oc2c1)CCCC3)C(=O)NCC1CCC(C(=O)O)CC1 (configuration not stated) | - | - | - | - | -
CCCCCCCCCCCCCCCCC(C(=O)O)C(O)(CC(=O)O)C(=O)O (configuration not stated) | . | - | . | . | .
CCOc1ccc(N(C)S(=O)(=O)c2ccc3c(c2)C(C)(C)C(=O)N3C)cc1 | . | . | - | . | .
CC(NC(=O)Cn1ncc(Cl)c(Cl)c1=O)C12CC3CC(CC(C3)C1)C2 (configuration not stated) | - | -100 | - | ? | -
Cc1cc(N)n(-c2ncnc3scc(-c4ccc(Cl)cc4)c23)n1 | -82% | - | - | - | -
CCn1c(=O)cc(SCC(=O)NCCCN2CCN(c3ccc(F)cc3)CC2)c2ccccc21 | - | - | - | - | 22µM
O=C1CN(c2nc(-c3cccnc3)nc3sc4c(c23)CCCC4)CCN1 | - | - | - | - | 25.1µM
SMILES | Akt phos inh | RXFP1 antagonist | RXFP1 ag | gsp antag | gsp agonist
O=C(CSc1n[nH]c(=O)n1C1CC1)Nc1ccc(F)c(Cl)c1 | - | -78 | . | - | -
O=C(NCc1cccs1)c1ccc(Cn2c(SCc3cccc(F)c3)nc3cccnc32)cc1 | . | - | - | . | .
Cc1nn(C)c(C)c1CN(C)S(=O)(=O)c1ccc2ccccc2c1 | - | - | - | 14µM | -
COc1ccc(CNC(=O)c2ccc3c(=O)n(CCCN4CCCC4=O)c(=S)[nH]c3c2)cc1 | - | -116.5 | - | - | -[15.4 µM]
O=C(Nc1cccc(S(=O)(=O)Nc2ccc(Cl)cc2)c1)c1ccc(Cl)nc1 | - | - | - | 44.7µM | -
COC(=O)c1c(NC(=S)Nc2ccc(CC(=O)O)cc2)sc(C)c1C | - | -62.8 | - | - | ?
Cc1ccc(Cl)cc1NC(=O)CSc1nc2ccccc2c2nc(-c3ccccc3)nn12 | . | - | - | . | .
CCOC(=O)CNC(=O)CNC(=O)c1ccc(OC)cc1 | -108% | - | - | - | -
CN(C)S(=O)(=O)c1ccc(-c2csc(N/N=C/c3ccco3)n2)cc1 | - | -72 | - | 32µM | -[15.4 µM]
O=C(c1ccc(Cl)cc1)N1CCN(c2ccnc3cc(Cl)ccc23)CC1 | - | - | - | 40µM | -[15.4 µM]

Compound activity as filed in PubChem.
